Assay results from PubChem BioAssay (NCATS).
Records with an inconclusive call do not appear. Activity calls are given as the source filed them. Calls come from the whole dose curve; as a rule, active = well fitted inhibition curve with a large enough effect; inconclusive = small, poorly fitted or top-dose-only effect; inactive = flat fitted curve, though single readings scatter.
Potency is the fitted concentration of half-maximal effect.

What follows are compounds tested on CP238 (assay: qHTS profiling for inhibitors of Plasmodium falciparum proliferation (AID 504749; note: nearly all actives have a fitted effect of over 60% in size;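 for activity, negative = inhibition: 0% = DMSO vehicle and full inhibition = artemisinin control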)). Conditions: P. falciparum in erythrocytes, SYBR Green DNA, 72 h; series mostly up to 28.7 µM; activity, negative = inhibition: at the top concentration.
Procedure, shortened: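 Readout was DNA-dye fluorescence from lysed cultures, ex 485/em 535 nm. Parasitized red cells had grown 72 h with compound; data scaled between 0.29 uM artemisinin and DMSO wells and corrected using vehicle-only plates.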
With `NC(=O)N1c2ccccc2CC(=O)c2ccccc21` the “activity, negative = inhibition” value was 0.629% (inactive).
With `CNS(=O)(=O)Cc1ccc2[nH]cc(CCN(C)C)c2c1` the “activity, negative = inhibition” value was -4.38% (inactive).
For `CCCc1cc(C(N)=S)ccn1`, the “activity, negative = inhibition” value was 2.59% (inactive).
`CCCN[C@H]1CCc2nc(N)sc2C1` was tested, and the “activity, negative = inhibition” value was -0.205% (inactive).
With `COc1ccc(C(=O)CC(=O)c2ccc(C(C)(C)C)cc2)cc1` the “activity, negative = inhibition” value was 0.01% (inactive).
With `CC(C)Cn1cnc2c(N)nc3ccccc3c21` the “activity, negative = inhibition” value was 2.61% (inactive).
`Nc1nc(N)nc(-c2cc(Cl)ccc2Cl)n1` was tested, and the “activity, negative = inhibition” value was 1.63% (inactive).
`OC(Cn1cncn1)(Cn1cncn1)c1ccc(F)cc1F` was tested, and the “activity, negative = inhibition” value was -0.557% (inactive).
For `CC(C)OC(=O)C(C(=O)OC(C)C)=C1SC=CS1`, the “activity, negative = inhibition” value was 3.1% (inactive).
For `NCCCC(O)(P(=O)(O)O)P(=O)(O)O`, the “activity, negative = inhibition” value was 3.93% (inactive).
In the case of `CC1=CC(=O)c2ccccc2C1=O`, the “activity, negative = inhibition” value is reported as 0.611% (inactive).
With `Nc1ccc(S(=O)(=O)Nc2ccccn2)cc1` the “activity, negative = inhibition” value was 1.66% [at 12.8 µM] (inactive).
With `Cc1noc(NS(=O)(=O)c2ccc(N)cc2)c1C` the “activity, negative = inhibition” value was 1.05% (inactive).
With `O=c1cc(O)c(Cl)c[nH]1` the “activity, negative = inhibition” value was 3.4% (inactive).
In the case of `Cn1nnc2c(C(N)=O)ncn2c1=O`, the “activity, negative = inhibition” value is reported as 5.48% (inactive).
In the case of `CNC1CCCN(c2c(F)cc3c(=O)c(C(=O)O)cn(C4CC4)c3c2OC)C1` (configuration not stated), the “activity, negative = inhibition” value is reported as -1.56% (inactive).
For `C#CCN[C@@H]1CCc2ccccc21`, the “activity, negative = inhibition” value was -1.54% (inactive).
With `COc1cc(NCc2ccc3nc(N)nc(N)c3c2C)cc(OC)c1OC` the Potency was 631 nM (active).
With `N[C@@H](C(=O)N[C@@H]1C(=O)N2C(C(=O)O)=C(Cl)CS[C@H]12)c1ccccc1` the “activity, negative = inhibition” value was 0.819% (inactive).
With `CN(C)CCc1c[nH]c2ccc(CS(=O)(=O)N3CCCC3)cc12` the “activity, negative = inhibition” value was 0.0573% (inactive).
In the case of `C[C@]12C=CC(=O)C=C1CC[C@@H]1[C@@H]2C(=O)C[C@@]2(C)[C@H]1CC[C@]2(O)C(=O)CO`, the “activity, negative = inhibition” value is reported as 7.51% (inactive).
`Nc1[nH]c(=O)ncc1F` was tested, and the “activity, negative = inhibition” value was 6.81% [at 12.8 µM] (inactive).
